These results are taken from PubChem BioAssay AID463173 (ICCB-Longwood Screening Facility, Harvard Medical School, 2010).

Out of some 52,000 compounds screened, about 1,700 (3.3%) were called active. Rule as the data show it: active = survival mostly below about 52% (no sharp cut-off); inactive = mostly above about 56%. What follows is part of a selection rich in actives, with near analogues and random picks from the rest.

In the assay the test system is Wild type. In words: S. aureus survival, RN4220 and DeltatarO strains – OD600, teichoic acid synthesis inhibitors, primary screen (AID 463173). To be noted: S. aureus RN4220 wild type/DeltatarO growth, OD600, 18 h, active compounds read low, screened at 18.75 µg/mL (by protocol).
For `COc1ccc(NC(=O)c2ccco2)cc1NC(=O)C(C)C`, the survival is 90% (inactive).
Next, `CC(=O)c1ccc(NC(=O)Cn2ncc3c(C)n(Cc4ccc(F)cc4)c(C)c3c2=O)cc1`: 74% (inactive); `O=C(c1ccc2c(c1)N(Cc1ccccc1)C(=O)c1ccccc1S2(=O)=O)N1CCc2ccccc21`: 87% (inactive).
Then `O=C(c1cccs1)N1CCCc2ccccc21`, with 124% (inactive); and `O=C(CSc1ncc(-c2ccccc2)[nH]1)Nc1cccc(Br)c1`, with 13% (inactive); and `COc1ccccc1N1CCN(CCC(=O)Nc2cccc(F)c2)CC1`, with 76% (inactive).
With `Cn1cccc1-c1cc2n(n1)CCC(=O)N2CC(=O)Nc1ccc(F)cc1Cl`, the survival is 63% (inactive).
Next, `Cc1ccc(F)cc1NC(=O)Cn1c(C)cc(C)c(C#N)c1=O`: 131% (inactive); `Cc1ccc(S(=O)(=O)C2(C(=O)Nc3ccc(C)c(Cl)c3)CC2)cc1`: 4% (active).
Next, `Cc1ccccc1Cn1nnc2c(=O)[nH]c(C3CCN(C(=O)c4ccc(F)cc4)CC3)nc21`: 74% (inactive).
Then `Cc1cc(C(=O)NCc2ccccc2C)c2c(C)nn(-c3cccc(F)c3)c2n1`, with 76% (inactive); and `Cc1ccc(S(=O)(=O)c2nc(-c3cccc(C)c3)oc2N2CCCCC2)cc1`, with 2% (active); and `Cc1ccc(C)c(NC(=O)CSc2nc(-c3ccccc3)c(C#N)c(=O)[nH]2)c1`, with 113% (inactive).
Regarding `CCC(Oc1ccccc1F)C(=O)Nc1cc(-c2ccccc2)no1` (stereo not drawn), the survival is 66% (inactive).
For the compound `Cc1cc(C)cc(NC(=O)CN2C(=O)COc3ccc(S(=O)(=O)Nc4ccccc4)cc32)c1`, the survival is 98% (inactive).
Then `O=C(CCC(=O)N1Cc2ccccc2Oc2ncccc21)Nc1ccc(Cl)cc1`, with 10% (active); and `Cc1cccc(C(=O)Nc2cccc(OCc3cc(=O)n4c(C)csc4n3)c2)c1`, with 79% (inactive); and `O=C(Nc1sc2c(c1C(=O)N1CCCCC1)CCCC2)c1ccccc1Cl`, with 75% (inactive).
Next, `COc1ccc(-c2cc(C(F)(F)F)nc(SCC(=O)N3CCCCC3C)n2)cc1OC` (stereo not drawn): 69% (inactive); `CCc1cccc(NC(=O)Cn2c(=O)ccc3cc(S(=O)(=O)N4CCC(C)CC4)ccc32)c1`: 129% (inactive).
Next, `Cc1ccc2nc(N3CCC(C(=O)N4CCN(c5cccc(Cl)c5)CC4)CC3)[nH]c2c1`: 74% (inactive); `O=C(CSc1nnc(-c2ccccc2Br)n1-c1ccccc1)c1ccc(F)cc1`: 4% (active); `CCc1ccc(-c2nc(CN3CCCC(C(=O)N4CCN(c5cc(Cl)ccc5C)CC4)C3)c(C)o2)cc1` (stereo not drawn): 84% (inactive).
Regarding `Cc1ccc(-c2nc(S(=O)(=O)c3ccc(F)cc3)c(N3CCN(c4ccccc4)CC3)o2)cc1`, the survival is 89% (inactive).
Next, `CCCCOc1ccc(CN2C(=O)C(=O)c3cc(Br)cc(C)c32)cc1OC`: 59% (inactive); `CN(C)c1ccc(CNC(=O)CN2C(=O)CCn3nc(-c4cn(C)c5ccccc45)cc32)cc1`: 53% (inactive); `CCc1cccc(C)c1NC(=O)CN1C(=O)C2(SCC(=O)N2c2cccc(F)c2)c2ccccc21` (stereo not drawn): 136% (inactive).
Next, `CCOc1ccc(CCNC(=O)c2cnc3c(-c4ccccc4)c(C)nn3c2C)cc1OCC`: -3% (active); `CC(=O)c1cccc(NC(=O)CN2C(=O)CCc3cc(S(=O)(=O)N4CCCCC4)ccc32)c1`: 82% (inactive).
Then `O=C(NCc1ccccc1)c1ccc2c(c1)nc1n2CCOC1`, with 82% (inactive); and `CCOc1ccccc1-c1noc(CSc2nnc(-c3ccccc3)n2-c2ccc(F)cc2)n1`, with 117% (inactive); and `CCOC(=O)c1cc(S(=O)(=O)Nc2ccc(OC)c(Cl)c2)[nH]n1`, with -6% (active).
`Cc1ccccc1CNC(=O)C(=O)NCC(c1ccco1)S(=O)(=O)c1ccccc1` (stereo not drawn): the survival is 76% (inactive).
For the compound `COc1ccc(NC(=O)Cn2c(=O)n(CC3CCCO3)c(=O)c3ccccc32)c(OC)c1` (stereo not drawn), the survival is 86% (inactive).
Then `CCS(=O)(=O)N1CC(=O)N(c2cc(C)ccc2C)C(C)(C(=O)NC2CCCCC2)C1` (stereo not drawn), with 59% (inactive); and `COc1cc(C(=O)Nc2ccc(OCc3cc(=O)n4ccc(C)cc4n3)cc2)cc(OC)c1OC`, with 0% (active); and `Cc1ccccc1NS(=O)(=O)c1ccc2c(c1)NC(=O)CCS2`, with 57% (inactive).
Next, `O=C(Nc1cccc(C(F)(F)F)c1)c1cccs1`: 116% (inactive); `Cc1cccc(CCNC(=O)c2nn(C)c3c2CSc2ccccc2-3)c1`: 87% (inactive); `CCc1ccccc1NC(=O)Cn1c(SCc2ccc(F)cc2)nc2ccncc21`: 48% (inactive).
Next, `CC1CCCN(C(=O)c2cc3c(Cl)nc4ccccc4c3s2)C1` (stereo not drawn): -2% (active).
As for `COc1ccc(S(=O)(=O)n2nc(C)c(S(=O)(=O)N3CCCCC3)c2C)cc1`, the survival was 63% (inactive).
Next, `O=C(NCCS(=O)(=O)N1CCN(c2ccc(F)cc2)CC1)c1cccc(C(F)(F)F)c1`: 72% (inactive); `Cc1cc(C(=O)c2cccs2)c(N)s1`: 90% (inactive); `O=C(Nc1cccc2cccnc12)c1ccc(-c2cccc(Cl)c2)o1`: 0% (active).
Then `COc1ccc(N2CCN(C(=O)CCn3nc(C)c(S(=O)(=O)N4CCCC4)c3C)CC2)cc1`, with 80% (inactive); and `O=C(CCN1CCOCC1)N1N=C(c2ccccc2)CC1c1ccco1` (stereo not drawn), with 104% (inactive).
Then `CCOc1ccc(-c2cn3c(n2)sc2cc(C(=O)NCCCc4ccccc4)ccc23)cc1`, with 96% (inactive).
On to `CC1CCN(C(=O)CS(=O)(=O)Cc2ccccc2)CC1`, for which the survival is 102% (inactive).
Then `COC(=O)c1ccc(OC)c(Cn2c(=O)n(-c3ccc(C)cc3)c(=O)c3c2cnn3C)c1`, with 76% (inactive).
Next, `CCOc1nc(-c2ccccc2)ccc1-c1noc(-c2ccc(C)cc2)n1`: 109% (inactive); `Cc1c(Cl)cccc1-n1ncc(C(=O)NC2CCCCC2)c1C1CCN(C(=O)OC(C)(C)C)CC1`: 75% (inactive); `COc1ccc(NC(=O)CSc2ncc3c(n2)-c2ccccc2N(Cc2ccc(C)cc2)S3(=O)=O)cc1Cl`: 134% (inactive).
Turning to `Cc1c(Cl)cccc1NC(=O)C1CCN(c2ncnc3c2nc2n3CCCCC2)CC1`, the survival was 129% (inactive).
Then `O=C(COc1ccc(Cl)cc1Cl)Nc1ccc(C(=O)OC2CCCCC2)cc1`, with 78% (inactive); and `Cc1cc(C)cc(OCC(=O)Nc2nc(-c3ccc(F)cc3)ns2)c1`, with 89% (inactive).
Next, `COc1cccc(C2CC(=O)Nc3c2c(=O)n(C)c2nc4ccccc4n32)c1OC` (stereo not drawn): 67% (inactive).
Then `Cc1ccccc1C(=O)Nc1nc2c(s1)CC(C(C)(C)C)CC2` (stereo not drawn), with 124% (inactive); and `COc1cccc(-n2c(=O)c3c(C)c(C(=O)N(C)C)sc3n(Cc3cccc(C)c3)c2=O)c1`, with 10% (active).
`COc1ccc(-n2ncc3c(NC4CCCC4)ncnc32)cc1`: the survival is 129% (inactive).
Next, `COc1cccc(Nc2nc(-c3ccccc3)c3cc(C)ccc3n2)c1`: 9% (active); `Cc1ccc2oc(-c3cc(NC(=O)/C=C/c4ccco4)ccc3Cl)nc2c1`: 25% (inactive).
Then `COc1cc(C(=O)OCn2c(=O)oc3ccccc32)cc(OC)c1OC`, with 101% (inactive); and `Cn1c(=O)cc(OCC(=O)NCc2ccc(F)cc2Cl)c2ccccc21`, with 117% (inactive); and `CCCCNC(=O)CSC1=Nc2ccccc2C2=NC(CCC(=O)NCc3ccccc3OC)C(=O)N12` (stereo not drawn), with -2% (active).
Then `COc1ccc(S(=O)(=O)NCCc2csc3nc(-c4ccccc4)nn23)cc1OC`, with 71% (inactive).
Turning to `CSc1nc2ccc(S(=O)(=O)N3CCCCC3)cc2s1`, the survival is 105% (inactive).
Next, `COc1cc(NC(=O)Cn2c(-c3ccccc3)cc(C(C)=O)c2C)cc(OC)c1`: 92% (inactive); `COc1cccc(C2=CC(c3cc(Br)ccc3F)n3nnnc3N2)c1` (stereo not drawn): -4% (active); `Cc1cc(C)cc(-n2nnc(-c3nsc(NC(=O)c4ccccc4Cl)n3)c2C)c1`: 49% (inactive).
With `COc1cccc(C(=O)Nc2nc(-c3nnn(-c4cccc(Cl)c4C)c3C)ns2)c1`, the survival was -6% (active).
Then `O=C(COc1ccc(Cl)cc1)OCc1cc(=O)n2nc(-c3cccs3)sc2n1`, with -6% (active); and `CCOC(=O)Cn1nc(N2CCN(c3ccc(F)cc3)CC2)ccc1=O`, with 73% (inactive).
As for `NCC1OCCc2ccccc21` (stereo not drawn), the survival was 114% (inactive).
Take `Cc1cccc(C)c1Nc1c(-c2ccccc2F)nc2cccc(C)n12`: the survival is 7% (active).
Then `COc1ccc(-c2cc(C(F)(F)F)nc(SCC(=O)NCCc3ccccc3)n2)cc1`, with 140% (inactive).
Then `O=C(NC1CC(=O)N(c2ccccc2)C1)c1ccc(S(=O)(=O)N2CCCC2)cc1` (stereo not drawn), with 133% (inactive); and `Cc1ccc(NC(=O)Cn2c(=O)n(Cc3nc(-c4ccccc4)no3)c(=O)c3cc4c(cc32)OCO4)cc1F`, with 89% (inactive).
Then `CCc1ccc(CNCc2c(C(=O)O)n(Cc3cccc(F)c3)c3cc(OC)ccc23)cc1`, with 63% (inactive); and `O=C(Nc1ccc(N2CCN(c3ccc(F)cc3)CC2)c(C(=O)O)c1)c1ccccc1F`, with 76% (inactive); and `COc1ccc(NC(=O)Cn2cc(S(=O)(=O)N3CCN(c4ccccc4F)CC3)c3ccccc3c2=O)cc1Cl`, with 100% (inactive).
For `CCOc1ccccc1NC(=O)N1c2ccccc2Sc2ccccc21`, the survival is 61% (inactive).
Next, `O=C(NCCc1csc(-c2cccc(F)c2)n1)c1ccco1`: 69% (inactive).
Next, `Cc1nn(CC(=O)NCc2ccc(N(C)C)cc2)c(=O)c2c(C)n(-c3ccc(Cl)cc3)nc12`: 95% (inactive); `Cc1ccc(C)c(N2CCN(C(=O)c3cc(C)nc4c3c(C)nn4-c3ccccc3)CC2)c1`: 134% (inactive).
Next, `CCN1CCOC(=O)C1CC(=O)Nc1ccc(C(C)=O)cc1` (stereo not drawn): 65% (inactive); `CCCCNC(=O)CN1C(=O)CSc2ccc(S(=O)(=O)N3CCC(C)CC3)cc21`: 92% (inactive).
Regarding `CCOc1ccc(OCC)c(Nc2cc(C)nc3nc(-c4ccco4)nn23)c1`, the survival was -1% (active).
